# IL1B secr inh = qHTS for Inhibitors of Inflammasome Signaling: IL-1-beta AlphaLISA Primary Screen | activity change, % at 57.5 µM | THP-1 LPS/ATP IL-1B secretion, AlphaLISA, 16 h; stronger effect = lower value | hit rate 4.7% among 360,000; in the data active means activity change below about -50%; inconclusive means mostly about -30% to -49%
#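 THP-1 cells pretreated 1 hr with compounds (up to 57.5 uM final), then stimulated with LPS (250 ng/mL final) plus ATP (1.25 mM final); secreted IL-1B measured by AlphaLISA after 16 hr, decreased signal indicating inhibition.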
# DT40 TDP1 CPT = qHTS for Inhibitors of human tyrosyl-DNA phosphodiesterase 1 (TDP1): qHTS in cells in presence of CPT. chicken DT40 Tdp1-/-;hTDP1 cells + 20 nM CPT, ATP luminescence, 48 h. AID 686979, 2013. hit rate 12% among 420,000. Potency, µM (highest dose often 46.2 µM), without a hit: top-dose activity change, negative = growth inhibition, most hits filed as inhibitors; further: potency means the concentration at half of the fitted maximal effect; nearly all actives have a fitted effect of over 55% in size
#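 Cell growth measured by CellTiter-Glo luminescence after a minimum 48 h, 37 C compound exposure with 20 nM CPT in Tdp1-knockout DT40 cells stably expressing hTDP1, seeded 400/well; qHTS titration format.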
# HT1080NT lethal = qHTS for induction of synthetic lethality in tumor cells producing 2HG: qHTS for the HT-1080-NT fibrosarcoma cell line; AID 686970, 2013; HT-1080-NT fibrosarcoma viability, CellTiter-Glo ATP luminescence, 48 h; Potency, µM (doses to about 46.1 µM), inactives show at the top dose activity, negative = less viability, most hits filed as cytotoxic; hit rate 1.6% among 360,000;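 further: NT is the 2HG producing partner of a matched IDH1 knockdown line; potency means the concentration at half of the fitted maximal effect; 0% = DMSO-treated cells and -100% = media-only wells without cells; nearly all actives have a fitted effect of over 55% in size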
#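 Viability by CellTiter-Glo luminescence after 48 h compound exposure at 37C of HT-1080-NT cells (750/well, RPMI, 5% FBS). % activity scaled between DMSO wells and medium-only wells, then curve-fitted and categorized by curve class.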
# ELG1 repair inh = qHTS screen for small molecules that inhibit ELG1-dependent DNA repair in human embryonic kidney (HEK293T) cells expressing luciferase-tagged ELG1; HEK293T ELG1-luciferase reporter, luminescence, 16 h; DNA damage induced by 5-fluorouridine; Potency, µM (highest dose often 46.1 µM), without a hit: top-dose activity change, negative = inhibition, most hits filed as inhibitors; hit rate 2.3% among 330,000; further: potency means the concentration at half of the fitted maximal effect; nearly all actives have a fitted effect of over 55% in size
#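 Quantitative HTS, concentration-response format. 2,000 cells/well co-treated with 5-fluorouridine and compound, 16 hr in 5% CO2 at 37 °C; ONE-Glo luminescence read after 30 min.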
# DT40 TDP1 no CPT = qHTS for Inhibitors of human tyrosyl-DNA phosphodiesterase 1 (TDP1): qHTS in cells in absence of CPT; DT40 Tdp1-/- hTDP1 cells, no CPT, ATP luminescence, 48 h; Potency, µM (titrated, usually from 46.2 µM), for the others: top-dose activity change, negative = growth inhibition, usual class: inhibitors; hit rate 15% among 420,000; AID 686978, 2013; further: potency means the concentration at half of the fitted maximal effect; nearly all actives have a fitted effect of over 55% in size
#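 A cellular qHTS used chicken DT40 cells lacking endogenous Tdp1 but carrying stably transfected human TDP1. Compounds were applied without camptothecin, and cell growth kinetics were judged by ATP-dependent luminescence after ≥48 hr.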
# HT1080 IDH1KD tx = qHTS for induction of synthetic lethality in tumor cells producing 2HG: qHTS for the HT-1080-IDH1KD cell line; HT-1080 IDH1 knockdown viability, ATP luminescence, 48 h; Potency, µM (highest dose often 46.1 µM), inactives show top-dose activity, negative = toxicity, usual class: cytotoxic; hit rate 2% among 360,000; AID 686971, 2013;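 further: potency means the concentration at half of the fitted maximal effect; 0% = DMSO wells and -100% = cell-free medium wells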
#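 Assay cells: HT-1080 with IDH1 knockdown, 750 per well, RPMI/5% FBS. Exposure: 48 h at 37 °C following 2 h pre-incubation. Read: CellTiter-Glo luminescence; fitted concentration-response, curve class assigned.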
# Active calls of the source: *; ? = inconclusive; · = not tested or not shown; ! = repeats disagree; [ ] = dose if it differs, or a comment. Rows were chosen to be rich in hits. Some 19% of all compounds tested hit in one or more screens of this group. Unless noted, the call rests on the fitted dose curve; in most records, active means well fitted curve in the direction sought with a large enough effect; inconclusive means small, poorly fitted or top-dose-only effect, or another doubt; inactive means no such curve, though single readings can be large; an effect the other way counts as inactive or inconclusive. Unless noted, on the % scale 0 is the no-effect control and ±100 the full control effect.
SMILES,IL1B secr inh,DT40 TDP1 CPT,HT1080NT lethal,ELG1 repair inh,DT40 TDP1 no CPT,HT1080 IDH1KD tx
CCOC(=O)[C@]12CCCC=C1N(Cc1ccc(Cl)cc1Cl)C(=O)[C@H](CC(=O)NCCCCc1ccccc1)C2,0.0,?,?,·,?,?
COc1ccc(S(=O)(=O)N2CCCC2CNC(=O)C(=O)NC2CCCC2)cc1 (configuration not stated),4.0,-16.4%,-0.4%,·,?,-3.1%
CCN(CC(=O)Nc1cc(OC)ccc1OC)Cc1nc2ccccc2c(=O)[nH]1,30.4,0.9%,6.3%,?,10.8%,-1.8%
O=C(Nc1ccccc1)c1nnsc1S(=O)c1ccc(Cl)cc1 (configuration not stated),-107.3*,0.581µM*,?,18.5%,0.82µM*,-22.3%[9.24 µM]
CC(=O)Nc1ccc(S(=O)(=O)NCCC(=O)NCc2ccco2)cc1,5.2,-4.6%,-1.7%,·,-4.4%,0.2%
Cn1c(C(=O)NC2CCCCCC2)cc2c(=O)n(C)c3ccccc3c21,-7.5,14.6µM*,?,?,16.4µM*,8.4%
Cc1ccc(NC(=O)CC2Nc3ccccc3NC2=O)cc1Cl (configuration not stated),-1.8,?,20.6µM*,?,?,20.6µM*
COc1ccc(S(=O)(=O)c2c(Nc3c(C)cccc3C)sc(C(=O)c3ccc(F)cc3)c2N)cc1,·,5.8µM*,·,·,5.17µM*,·
CCOc1ccccc1-c1cc(C(=O)N/N=C/c2ccc(O)c(OC)c2)c2ccccc2n1,-5.7,1.46µM*,?,-10.4%,0.581µM*,?
CN1CCN(CCCNC(=O)c2cnn(-c3ccccc3)c2C2CCN(C(=O)OC(C)(C)C)CC2)CC1,·,-13.4%,·,·,-5.0%,·
O=C(O)CCN(CCC(=O)O)c1ccc(/C=C/c2ccnc3ccccc23)cc1,·,-8.0%,·,·,-24.6%,·
COc1ccc(N/C=C2\CCc3ccccc3C2=O)cc1,1.3,?,?,?,?,?
CC(C)c1ccc(NC(=O)c2cc3c(=O)n(C)c4ccccc4c3n2C)cc1,-6.1,?,19.9%,?,?,19.1%
N#CC1(Nc2ccc(C(=O)O)cc2)CCCC1,5.3,?,15.6%,·,-7.3%,1.2%
CC(C)=CCc1c(O)cc2oc3c(CC=C(C)C)c(O)c(O)c(CC=C(C)C)c3c(=O)c2c1O,2.4,?,?,?,20.6µM*,?
COC(=O)NCC(c1ccc2c(c1)OCO2)N1CCN(c2ccc(OC)cc2)CC1 (configuration not stated),8.4,?,2.8%,2.5%,?,1.9%
CCCC(C(=O)Nc1cccc(S(=O)(=O)N2CCCC2)c1)c1ccccc1 (configuration not stated),-8.5,23.1µM*,?,?,20.6µM*,-28.9%
CCn1c(=O)c2cc(C(=O)NCCc3cccc(C)c3)sc2c2ccccc21,·,-4.3%,·,·,-14.3%,·
COc1ccc(C)cc1NS(=O)(=O)c1ccc2c(c1)n(C)c(=O)n2C,23.6,-2.2%,-2.2%,?,?,0.0%
Cc1cc(O)c2c(c1)O[C@@]1(C)CC[C@H]3C(C)(C)CCCC34CO[C@@H]2[C@H]41 (some centres not stated),·,?,·,·,16.8µM*,·
O=C(c1cnccn1)N1CCC2(CCCN(c3ccncc3)C2)CC1,·,2.4%,·,·,-12.2%,·
CCOc1ccc(C(=O)NCC(c2ccc3c(c2)OCO3)N2CCN(c3ccccc3F)CC2)cc1 (configuration not stated),·,16.4µM*,·,·,20.6µM*,·
CCCN(CCC)S(=O)(=O)c1ccc2c(c1)N(CC(=O)NC(C)c1ccccc1)C(=O)CS2 (configuration not stated),·,?,·,·,23.1µM*,·
COc1ccccc1C(=O)c1cn(CC(=O)Nc2ccccc2F)c2nc(C)ccc2c1=O,·,-2.2%,·,·,-19.9%,·
CCOc1ccc2c(c1)c(N=O)c(O)n2C,-63.9*,3.8%,-1.3%,22.8%,?,0.5%
SMILES,IL1B secr inh,DT40 TDP1 CPT,HT1080NT lethal,ELG1 repair inh,DT40 TDP1 no CPT,HT1080 IDH1KD tx
O=C(Nc1cc(Cl)cc(Cl)c1)c1ccc(F)c(S(=O)(=O)N2CCCCCC2)c1,·,5.17µM*,·,·,10.3µM*,·
Cc1ccn2cc(-c3cccc(S(=O)(=O)N4CC(C)OC(C)C4)c3)nc2c1 (configuration not stated),-14.7,?,?,-1.5%,?,-3.1%
CC(C)OC(=O)c1cc2c(ccn2-c2ccc(F)cc2)n1CC(=O)N1CCN(C(=O)c2ccco2)CC1,-29.2,?,2.3%,8.2µM*,?,1.1%
CCN(CC)c1ccc(SS(=O)(=O)O)cc1,-71.4*!,-9.0%,0.5%,?,-28.4%,14.1%
COc1ccc2[nH]c3c(NCCCOC(C)C)ncnc3c2c1,-66.5*,?,?,?,?,?
Nc1ncccc1OCc1cccc(C(F)(F)F)c1,-50.8*,-18.2%,-5.7%,?,6.51µM*,-7.2%
C[C@H](NC(=O)c1ncn2c1C(=O)NC[C@@H]2C)c1ccccc1,12.8,-16.0%,1.6%,·,-25.2%,7.6%
COc1ccc(CNc2ncncc2-c2ccccc2CN(C)C)c(OC)c1,·,-22.4%,·,·,-22.9%,·
C=CCNc1nc2cc(-c3ccccc3C)sc2c(=O)n1C,57.8,14.6µM*,14.6µM*,·,10.3µM*,9.2µM*
COc1ccccc1N1CCN(C(=O)[C@@H]2CCCN2C2=NS(=O)(=O)c3ccccc32)CC1,9.5,-19.4%,1.4%,·,-0.6%,7.5%
Cc1ccc2sc(N(CCCN(C)C)C(=O)c3ccc(S(=O)(=O)N(C)C4CCCCC4)cc3)nc2c1C,?,9.2µM*,-11.5%,-13.9%,5.8µM*,?
Cc1ccc(C(=O)Nc2nc(=O)[nH]s2)cc1,13.9,-19.5%,17.1%,17.6%,-14.0%,-0.1%

# Screening results (PubChem BioAssay)
